Test [1] can be described thus: A CellTox Green Cytotoxicity Assay to monitor cytotoxicity in HEK293 cells - 24 hour (AID 1224875). Further: nearly all actives have a fitted effect of over 45% in size. Further: potency means the concentration at half of the fitted maximal effect. On activity change: series mostly up to about 77 µM. Summed up: (§1)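 Fluorescence intensity, read at 0, 8, 16, 24, 32 and 40 h of compound treatment, reflected dye binding to DNA of dead HEK293 cells; compounds (23 nL, DMSO) were added 5 h after plating cells with reagent.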
Test [2] is described as follows: A CellTox Green Cytotoxicity Assay to monitor cytotoxicity in HepG2 cells - 16 hour (AID 1224876). Further: nearly all actives have a fitted effect of over 45% in size. Further: potency means the concentration at half of the fitted maximal effect. The procedure, abridged: (§2)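 Using 1536-well format, dye-containing HepG2 suspension was seeded, allowed 5 h at 37 C/5% CO2, dosed by pintool with compounds, positive and negative controls, and imaged for fluorescence across 40 h.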
A short description of test [3]: qHTS RealTime-Glo MT Cell Viability Assay in HepG2 cells - 32 hour (AID 1224877). Further: nearly all actives have a fitted effect of over 55% in size. Further: potency means the concentration at half of the fitted maximal effect. The procedure, abridged:
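Viability was tracked continuously by NanoLuc luminescence from prosubstrate reduced by living HepG2 cells, at successive time points over 40 h of compound exposure. Cells with reagent were preincubated 5 h at 37 °C before compound addition.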
A general note: qHTS replaces the single test concentration by a dilution series.

The nature of test [4]: A CellTox Green Cytotoxicity Assay to monitor cytotoxicity in HepG2 cells - 24 hour (AID 1224878). Further: nearly all actives have a fitted effect of over 45% in size. Further: potency means the concentration at half of the fitted maximal effect. Summed up: as §2
Test [5] is described as follows: A CellTox Green Cytotoxicity Assay to monitor cytotoxicity in HepG2 cells - 40 hour (AID 1224879). Further: nearly all actives have a fitted effect of over 40% in size. Further: potency means the concentration at half of the fitted maximal effect. Summed up: as §2
Test [6] in a line: qHTS RealTime-Glo MT Cell Viability Assay in HEK293 cells - 0 hour (AID 1224880). Further: nearly all actives have a fitted effect of over 45% in size. Further: potency means the concentration at half of the fitted maximal effect. On activity change, negative = cytotoxicity: top concentration of the series differs between compounds. The procedure, abridged: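 Viable HEK293 cells reduce a cell-permeant prosubstrate; the product diffuses out and is consumed by NanoLuc in the medium to give light. Compounds went in after a 5 h incubation and plates were read over the treatment course.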
Test [7] in a line: A CellTox Green Cytotoxicity Assay to monitor cytotoxicity in HEK293 cells - 32 hour (AID 1224881). Further: nearly all actives have a fitted effect of over 40% in size. Further: potency means the concentration at half of the fitted maximal effect. Summed up:
as §1

A short description of test [8]: A CellTox Green Cytotoxicity Assay to monitor cytotoxicity in HepG2 cells - 32 hour (AID 1224883). Further: nearly all actives have a fitted effect of over 50% in size. Further: potency means the concentration at half of the fitted maximal effect. Summed up:
as §2

A short description of test [9]: A CellTox Green Cytotoxicity Assay to monitor cytotoxicity in HepG2 cells - 0 hour (AID 1224882). Further: nearly all actives have a fitted effect of over 35% in size. The procedure, abridged:
as §2

Consider 31 compounds from PubChem BioAssay (Tox21).

Unmarked numbers belong to inactive results. Inconclusive results are not listed. Activity calls are given as the source filed them. The call rests on the fitted dose curve; in most records, active means well fitted curve in the direction sought with a large enough effect in the repeat runs; inconclusive means weak or mixed curves; inactive means no such curve, though single readings can be large; an effect the other way counts as inactive or inconclusive.
On the % scale 0 is the no-effect control and ±100 the full control effect.

Take `CCN(CC)c1ccc2c(c1)Oc1cc(N(CC)CC)ccc1C21OC(=O)c2ccccc21`: the Potency in test [1] is 19 µM (active); in [2], 23.9 µM (active); in [4] it was 23.9 µM (active); in test [5], 23.9 µM (active); in test [7] it was 19 µM (active); in test [8], 23.9 µM (active). For the same compound, the Potency entry in test [3] and in test [6] was “inactive” throughout.

Regarding `CCOC(=O)OC(=O)OCC`, the Potency entry in [1], in test [2], in [3], in test [4], in test [5] and in [7] was “inactive” each time. For the same compound, the Potency entry in [9] and in [8] was “inactive” throughout.

Turning to `CCCOC(=O)c1ccc(O)cc1`, the Potency entry in test [1], in test [2], in test [3], in test [4], in test [6] and in test [7] was “inactive” in each case. The Potency entry in test [9] and in [8] was “inactive” throughout.

On to `O=C1c2ccccc2C(=O)c2c(Cl)cccc21`, for which the Potency result in test [1], in [2], in [3], in [4], in [5] and in [6] was “inactive” in each case. Besides, the Potency entry in [7], in test [9] and in test [8] was “inactive” throughout.

With `COc1cccc(-c2ccc(/C=C\CN3CCCCCC3)cc2Cl)c1`, the Potency in [1] was 48.7 µM (active); in test [2] it was 43.4 µM (active); in test [3], 48.7 µM (active); in test [4], 43.4 µM (active); in test [5], 38.7 µM (active); in test [7], 43.4 µM (active). The Potency in [8] is 38.7 µM (active). In addition, the Potency entry in test [9] was “inactive”.

`C1CCSC1`: the Potency entry in test [1], in [2], in [3], in [4], in [5] and in [6] was “inactive” throughout. The Potency result in [7], in test [9] and in [8] was “inactive” throughout.

As to `COc1cc(C(C)C)ccc1C`, the activity change in [1] was -1.5% [at 15.8 µM, hits give high values]. For the same compound, the cytotoxicity increase in [2] is -12.9% [at 15.8 µM]; in test [5], -18.2% [at 15.8 µM]; in test [7] it was -4.81% [at 15.8 µM]; in test [8], -14.3% [at 15.8 µM]. Further, in test [3], the activity change, negative = cytotoxic was 7.91% [at 15.8 µM]. In addition, the cytotoxicity in [4] was -14.9% [at 15.8 µM]; in test [9], -8.39% [at 15.8 µM]. Further, in test [6], the activity change, negative = cytotoxicity is 6.56% [at 15.8 µM].

Regarding `O=C(N[C@H](CO)[C@H](O)c1ccc([N+](=O)[O-])cc1)C(Cl)Cl`, the Potency result in test [1], in test [2], in [3], in test [4], in test [5] and in test [7] was “inactive” in each case. The Potency result in test [9] and in test [8] was “inactive” throughout.

`CC(C=O)c1ccccc1` (configuration not stated): the Potency entry in test [1], in test [2], in [3], in [5], in test [6] and in [7] was “inactive” throughout. In addition, the Potency result in [9] and in test [8] was “inactive” throughout.

`O=C1OCc2ccccc21`: the Potency result in test [1], in test [2], in [3], in [4], in [5] and in test [6] was “inactive” in each case. Further, the Potency result in test [7], in [9] and in test [8] was “inactive” in each case.

With `C=COCCCC`, the Potency result in test [1], in [2], in [3], in test [4], in [5] and in test [9] was “inactive” each time. Further, in test [8], the Potency entry was “inactive”.

As to `Cc1ccc(S(=O)(=O)C(I)I)cc1`, the Potency in test [1] is 34.7 µM (active); in test [2] it was 54.9 µM (active); in test [3], 11 µM (active); in test [4], 49 µM (active); in [5], 24.5 µM (active); in [6] it was 0.616 µM (active). For the same compound, the Potency in test [7] was 24.5 µM (active); in [8], 43.6 µM (active). Further, the Potency entry in test [9] is “inactive”.

As for `Nc1c(Br)cc([N+](=O)[O-])cc1Br`, the Potency result in [1], in test [2], in test [3], in test [4], in test [5] and in test [6] was “inactive” in each case. In addition, the Potency entry in [7], in [9] and in test [8] was “inactive” in each case.

Turning to `Nc1cccnc1N`, the Potency entry in test [1], in [2], in test [3], in [4], in test [5] and in [6] was “inactive” throughout. Moreover, the Potency entry in test [7], in [9] and in test [8] was “inactive” in each case.

Take `O=[N+]([O-])c1ccc(CO)cc1`: the Potency result in test [1], in test [2], in test [3], in test [4], in [5] and in test [6] was “inactive” throughout. In addition, the Potency entry in test [7], in test [9] and in [8] was “inactive” in each case.

Regarding `CCCCCN=C(N)N/N=C/c1c[nH]c2ccc(OC)cc12`, the Potency was 6.74 µM (active) in test [1]; 6.74 µM (active) in [2]; 5.35 µM (active) in test [3]; 5.35 µM (active) in test [4]; 5.35 µM (active) in test [5]; 6.01 µM (active) in test [7]. Moreover, in test [8], the Potency was 6.01 µM (active). The Potency entry in [9] is “inactive”.

In the case of `C=CC(=O)OCC(Br)CBr` (configuration not stated), the Potency result in test [1], in test [2], in [3], in [4], in [5] and in [7] was “inactive” in each case. Also, the Potency result in test [9] and in test [8] was “inactive” in each case.

`[Cl][Dy]([Cl])[Cl]`: the Potency entry in test [1], in test [2], in [3], in test [5], in [6] and in test [7] was “inactive” throughout. Also, the Potency entry in [9] and in test [8] was “inactive” throughout.

In the case of `SC1CCCCC1`, the Potency result in [1], in test [2], in test [3], in test [4], in [5] and in test [6] was “inactive” throughout. Further, the Potency entry in test [7], in test [9] and in [8] was “inactive” throughout.

Regarding `CCCC(C)C=O` (configuration not stated), the Potency entry in [1], in test [2], in [3], in [5], in [6] and in test [7] was “inactive” in each case. Moreover, the Potency entry in test [9] and in test [8] was “inactive” each time.

Consider `Cn1c(=O)[nH]c2ncn(C)c2c1=O`, for which the Potency entry in test [1], in test [2], in [3], in [5], in test [6] and in test [7] was “inactive” in each case. The Potency result in test [9] and in test [8] was “inactive” in each case.

On to `Nc1ccc(Oc2cccc(Oc3ccc(N)cc3)c2)cc1`, for which the Potency entry in [1], in [2], in test [3], in test [4], in test [5] and in [7] was “inactive” each time. For the same compound, in [8], the Potency result was “inactive”.

For `O=c1[nH]cccc1O`, the Potency entry in test [1], in [2], in test [3], in [4], in test [5] and in test [6] was “inactive” throughout. Also, the Potency entry in test [7], in [9] and in test [8] was “inactive” throughout.

As for `C=C[Si](C)(C)Cl`, the activity change in [1] was -5.65% [at 6.97 µM, hits give high values]. Also, the cytotoxicity increase in test [2] is -13.5% [at 6.97 µM]; in test [5], -18.2% [at 6.97 µM]; in test [7] it was -7.47% [at 6.97 µM]; in test [8], -16.4% [at 6.97 µM]. In test [3], the activity change, negative = cytotoxic was 9.18% [at 6.97 µM]. The activity change, negative = cytotoxicity in test [6] is -5.88% [at 6.97 µM]. In test [9], the cytotoxicity was -6.72% [at 6.97 µM].

In the case of `CC(C)(C)C1=CC(=O)C(C(C)(C)C)=CC1=O`, the Potency entry in [1], in [2], in test [3], in [4], in test [5] and in test [6] was “inactive” in each case. Further, the Potency entry in test [7], in [9] and in [8] was “inactive” in each case.

Take `O=C1CCC(=O)N1`: the Potency entry in test [1], in test [2], in [3], in test [4], in test [5] and in test [7] was “inactive” in each case. Also, in [8], the Potency entry is “inactive”.

On to `COc1ccc(OC)c(N=Nc2c(O)ccc3ccccc23)c1`, for which the Potency entry in test [1], in [2], in [3], in test [4], in [6] and in [7] was “inactive” in each case.

Consider `Oc1cccc2c(O)cccc12`, for which the Potency result in [1], in [2], in test [3], in test [4], in [5] and in [6] was “inactive” throughout. In addition, the Potency entry in test [7], in [9] and in test [8] was “inactive” throughout.

On to `CC(CC(C)(C)C)CC(C)(C)CC(C)(C)C` (configuration not stated), for which the Potency result in test [1], in test [2], in test [3], in [4], in test [5] and in test [6] was “inactive” each time. Further, the Potency entry in test [7], in test [9] and in test [8] was “inactive” throughout.

In the case of `CCNc1nc(NC(C)(C)C)nc(OC)n1`, the Potency entry in test [1], in test [2], in [3], in test [4], in [5] and in [6] was “inactive” throughout. Also, the Potency entry in test [7], in [9] and in [8] was “inactive” throughout.

Turning to `S=C1NC=NC2N=CNC12` (configuration not stated), the Potency entry in test [1], in [2], in [3], in [5], in test [6] and in test [7] was “inactive” each time. The Potency entry in test [9] and in test [8] was “inactive” in each case.
